From PubChem BioAssay (NCATS) come the findings set out here.

Results filed as inconclusive are left out. Entries that show only a call come without a potency. Active and inactive are the calls of the source. Calls follow the shape of the dose curve; as a rule, active = well fitted inhibition curve with a large enough effect; inconclusive = small, poorly fitted or top-dose-only effect; inactive = no such curve, though single readings can be large or run the other way.

For the experiment, the target named is Retinaldehyde dehydrogenase 3 (Homo sapiens) (UniProt P47895). Description: qHTS for Inhibitors of the Aldehyde Dehydrogenase Family (ALDH1A3) Primary screen (AID 2061315). As to conditions: ALDH inhibition qHTS; series mostly up to 56 µM.
Turning to `O=C1c2ccccc2C(=O)N1c1noc2ccccc12`, the Potency result was “inactive”. Consider `CC(=O)Nc1sc2c(c1-c1ccc3c(c1)OCO3)CCNC2`, for which the Potency entry was “inactive”. Under `CCC(=O)NC(c1ccc(C)cc1)c1cc([N+](=O)[O-])c2cccnc2c1O` (stereo not given) stands “inactive”; under `CC(=O)c1ccc(N2CCN(S(=O)(=O)c3ccc(N4CCCC4=O)cc3)CC2)cc1`, “inactive”. For the compound `O=[S+]([O-])(c1ccc2c(c1)OCCO2)N1CCN([S+](=O)([O-])c2c(Cl)cc(Cl)cc2Br)CC1`, the Potency entry is “inactive”.

For the compound `Cn1cnc(CN=C2NC3=C(C(=O)CCC3)C(c3[nH]ncc3Cl)N2)c1` (stereo not given), the Potency result was “inactive”.

In the case of `Cc1cc(NS(=O)(=O)c2ccc(NC(=O)Cc3ccc(C)c(F)c3)cc2)no1`, the Potency entry is “inactive”. With `C#C[C@]1(O)CC[C@H]2[C@@H]3CCC4=C/C(=N/O)CC[C@@H]4[C@H]3CC[C@@]21CC`, the Potency entry was “inactive”. With `CNc1nc(-c2ccc3c(N)n[nH]c3c2)cc(N2CC(C(=O)NC3CCCCC3)CCC2C)n1` (stereo not given), the Potency entry is “inactive”. Consider `Fc1cc(Nc2nc(-c3ccncc3)nc3ccccc23)ccc1-c1cc(F)c(F)c(F)c1`, for which the Potency result was “inactive”. Consider `O=C(Nc1cccnc1)c1cccs1`, for which the Potency result is “inactive”.

For the compound `CC1OC2OC3C(OCC(O)C3O)OC(=O)C34CCC(C)(C)CC3C3=CCC5C6(C)CC(O)C(OC7OC(CO)C(O)C(O)C7OC7OCC(OC(=O)CC(C)(O)CC(=O)OC1C(OC1OCC(O)C(O)C1O)C2O)C(O)C7O)C(C)(CO)C6CCC5(C)C3(C)CC4O` (stereo not given), the Potency result is “inactive”. As for `CCCCN(C)C(=O)Cn1nc(-c2ccc(F)cc2)ccc1=O`, the entry is “inactive”; as for `Fc1cc(Nc2nc(-c3ccncc3)nc3ccccc23)ccc1-c1cccc(OC(F)(F)F)c1`, “inactive”. As for `O=C(OCC#CCSc1nnc(-c2cccc3ncccc23)o1)c1ccc(F)cc1`, the entry is “inactive”; as for `Cc1cc(C)nc(NC(=S)N2CCN(c3ncnc4sccc34)CC2)c1`, “inactive”; as for `Cc1ccc(C(=O)Nc2nnc(-c3ccco3)o2)cc1`, “inactive”. As for `Cc1ccc(OCCn2c(CCNC(=O)C3CC3)nc3ccccc32)cc1`, the entry is “inactive”. For `CC(=O)Nc1cc2c(s1)CNCC2`, the Potency entry was “inactive”. With `N#Cc1nc(Nc2cccc(C(F)(F)F)c2)nc(NC2CCCC2)n1`, the Potency result was “inactive”. Under `C=CCNc1oc(C2CCCC2)nc1C#N` stands “inactive”; under `COc1cc(OC)cc(C2=Nn3c(nnc3-c3ccccc3OC)SC2)c1`, “inactive”. Under `Cc1cc2c(s1)c1cnn(Cc3ccc(Br)cc3F)c(=O)c1n2C` stands “inactive”; under `Cc1ccsc1CN(C)c1ncnc2ccc(-c3ccc([C@@H](C)O)o3)cc12`, “inactive”. As for `Cc1ccc(S(=O)(=O)Nc2cncc(C(=O)Nc3nc(-c4ccccc4)cs3)c2)cc1`, the entry is “inactive”. As to `CC(C)(C)NC(=O)N1CCC(C(=O)Nc2ccc([S+](=O)([O-])Nc3nccs3)cc2)CC1`, the Potency entry was “inactive”. As for `Cc1ccc(-c2ccc(=O)n(CC(=O)N(C)C(C)c3ccco3)n2)cc1` (stereo not given), the entry is “inactive”; as for `CNc1oc(-c2ccc(F)cc2)nc1C#N`, “inactive”. Under `Cc1ccc(-c2cc(C(=O)Nc3ccccc3Cl)c3ccccc3n2)cc1C` stands “inactive”; under `CC(C)Oc1cccc(-c2ccnc(N3CCC(C(N)=O)CC3)n2)c1`, “inactive”; under `N#Cc1ccc(CSc2nc3ncc(Br)cc3[nH]2)cc1`, “inactive”. Take `CC(C)(C#CCSc1nnc(-c2cccc3ccccc23)o1)OC(=O)c1ccc(F)cc1`: the Potency result was “inactive”. Take `COc1ccc(OC)c(C2=Nn3c(nnc3-c3cccc(OC)c3OC)SC2)c1`: the Potency entry was “inactive”. As for `COc1ccc(-n2cnc3c(c2=N)C(c2cccc(OC)c2)c2c(ccc4ccccc24)O3)cc1` (stereo not given), the entry is “inactive”; as for `C/C=C(\C)[C@@H]1C(C)=C[C@@H]2[C@H]([C@@H]1/C=C/C=C/C(=O)O)[C@@H](C)CC[C@@H]2O`, “inactive”; as for `Cc1cc(C)n2ncc(C(=O)Nc3ccc(C(F)(F)F)cc3)c2n1`, “inactive”. As for `O=[S+]([O-])(Nc1ccccc1)c1ccc(NCc2cccc(C(F)(F)F)c2Cl)cc1`, the entry is “inactive”; as for `COc1ccccc1-c1nnc2n1N=C(c1ccc(OC(F)F)c(OCC3CC3)c1)CS2`, “inactive”. As for `Cc1nc(C)c2c(n1)N(Cc1ccc(-c3ccccc3-c3nn[nH]n3)cc1)C(=O)CC2`, the entry is “inactive”; as for `O=C(NCCc1nc2ccccc2[nH]1)C1CCCCC1`, “inactive”.
